# MPTP block = permeability transition pore inhibition; isolated mouse mitochondria, Ca2+ swelling absorbance, 30 min; 360,000 tested, 1.4% active; AID 602449; inhibition, % at 10 µM;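 active = inhibition of 50% or more, scaled per plate between neutral and stimulator controls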;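 also: 0% = DMSO wells given calcium and 100% = 1 mM EGTA wells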
# Mdm2 MdmX PPI = inhibitors of human Mdm2/MdmX interaction; AID 485346; inhibition, % at 8 µM; SaOS-2 split-luciferase Mdm2/MdmX complementation, luminescence; 330,000 tested, 3% active;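 active = inhibition of at least 50% at 8 µM in the primary screen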
# Target sequence (O15151 whole entry, looked up): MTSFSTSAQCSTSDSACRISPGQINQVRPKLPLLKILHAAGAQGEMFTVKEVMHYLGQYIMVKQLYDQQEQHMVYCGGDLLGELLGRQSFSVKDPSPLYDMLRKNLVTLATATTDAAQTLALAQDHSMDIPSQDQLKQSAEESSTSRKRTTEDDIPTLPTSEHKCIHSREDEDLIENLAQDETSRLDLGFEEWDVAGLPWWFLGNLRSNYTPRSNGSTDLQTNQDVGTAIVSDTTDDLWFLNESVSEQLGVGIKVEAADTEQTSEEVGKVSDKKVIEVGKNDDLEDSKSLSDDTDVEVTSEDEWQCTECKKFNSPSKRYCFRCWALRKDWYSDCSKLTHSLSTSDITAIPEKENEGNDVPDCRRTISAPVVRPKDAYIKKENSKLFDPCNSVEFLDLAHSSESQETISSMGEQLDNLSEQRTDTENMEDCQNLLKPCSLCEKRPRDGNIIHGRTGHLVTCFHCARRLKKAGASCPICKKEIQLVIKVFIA
# Target sequence (Q00987 whole entry, looked up): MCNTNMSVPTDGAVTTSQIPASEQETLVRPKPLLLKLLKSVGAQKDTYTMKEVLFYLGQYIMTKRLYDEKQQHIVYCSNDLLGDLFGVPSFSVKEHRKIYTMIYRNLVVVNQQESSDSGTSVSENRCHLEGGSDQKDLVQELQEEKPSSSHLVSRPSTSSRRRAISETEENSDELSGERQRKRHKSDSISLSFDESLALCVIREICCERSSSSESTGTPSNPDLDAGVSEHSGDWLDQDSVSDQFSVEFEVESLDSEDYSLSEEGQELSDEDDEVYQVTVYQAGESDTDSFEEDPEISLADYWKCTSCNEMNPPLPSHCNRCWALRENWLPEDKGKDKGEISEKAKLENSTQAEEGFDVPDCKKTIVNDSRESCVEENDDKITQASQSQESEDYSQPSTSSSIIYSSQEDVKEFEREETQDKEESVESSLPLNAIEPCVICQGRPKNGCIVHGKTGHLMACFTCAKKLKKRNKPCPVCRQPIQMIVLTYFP
# tim10-1 inh = growth inhibitors of tim10-1 mutant yeast | S. cerevisiae tim10-1 ts strain growth, BacTiter-Glo, 24 h | inhibition, % at 20 µM | 330,000 tested, 2.2% active;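 active = inhibition of at least 40%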;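 also: mutant grown at 25 °C; 0% = DMSO wells with yeast and 100% = wells holding no yeast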
# TIM10 inh = TIM10 yeast growth inhibition. S. cerevisiae TIM10 strain growth, BacTiter-Glo luminescence, 24 h. AID 463195. inhibition, % at 10 µM. 330,000 tested, 1.4% active;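 active = inhibition of 40% or more at the single tested concentration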;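 also: wild-type TIM10 isogenic control strain grown at permissive 25 °C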
# tim23-1 inh = tim23-1 yeast growth inhibition; S. cerevisiae tim23-1 growth, BacTiter-Glo luminescence, 24 h; 330,000 tested, 1.3% active; inhibition, % at 20 µM;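 active = growth inhibition of the mutant yeast at or above 50%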;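 also: temperature-sensitive mutant grown at 25 °C; plate controls were DMSO-treated mutant yeast for no effect and medium wells lacking yeast for full effect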
# tim10-1 conf = tim10-1 yeast growth inhibition, confirmed; shares compounds with tim10-1 inh; S. cerevisiae tim10-1 ts strain growth, BacTiter-Glo, 24 h; inhibition, % at 20 µM; 7,400 tested, 56% active; AID 463213;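 active = inhibition of yeast growth at or above a set limit in either of two repeat tests at 20 µM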;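 also: tim10-1 mutant grown at permissive 25 °C to find synthetic lethal compounds; 0% = DMSO yeast wells and 100% = medium wells without yeast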
# * = called active by the depositor; nt = no result shown; ! = not active in a repeat. The list is not random: actives were taken first. Their share in the collection is about 6.3%.
SMILES,MPTP block,Mdm2 MdmX PPI,tim10-1 inh,TIM10 inh,tim23-1 inh,tim10-1 conf
COc1ccccc1N1CCN(C(=O)c2cc3sccc3n2C)CC1,-0.9,33.8,42.8*,33.0,39.9,45.6*
Clc1ccc(Cn2ncc3c(N4CCCCC4)ncnc32)c(Cl)c1,nt,29.2,42.9*,21.7,47.2,27.4
CC(C)C(=O)N1CCC1(C)C(=O)NCc1ccc(F)cc1Cl (stereo unspecified),-0.6,nt,nt,nt,nt,nt
CCc1cccc(CC)c1NC(=S)NCCc1ccc(O)c(O)c1,-3.7,5.3,6.0,13.1,6.7,nt
NC(=O)c1cc([N+](=O)[O-])ccc1NCc1ccc(F)cc1,0.0,-6.7,7.3,-2.9,13.6,nt
CCCn1c(/N=C/c2c[nH]c3ccccc23)nc2ccccc21,6.5,-7.1,26.1,2.3,36.5,nt
Cn1c(N2CCOCC2)c(/C=N/OC(=O)c2ccc(F)cc2)c2ccccc21,4.3,49.9,37.8,9.4,16.9,nt
COc1cc(C(O)c2nc(-c3cccc(C(F)(F)F)c3)cs2)ccc1F (stereo unspecified),5.9,nt,nt,nt,nt,nt
Cc1cc(NC(=O)c2ccccc2NS(=O)(=O)c2c(C)c(C)cc(C)c2C)no1,49.4,38.0,27.2,1.2,19.4,nt
CCC(C)c1ccc(NC(=S)Nc2ccc(OC)cc2C)cc1 (stereo unspecified),8.7,7.0,45.5*,31.6,45.2,36.0*
Nc1ncnc(Oc2cccc(C(F)(F)F)c2)c1[N+](=O)[O-],6.6,-2.8,42.8*,9.7,43.0,27.2
O=C(CCS(=O)(=O)c1ccc(F)cc1)Nc1nnc(-c2cccs2)o1,-0.6,43.5,7.9,-2.2,29.0,nt
C=CCNC(=O)/C(C#N)=C/c1ccccc1OCc1ccc(C(=O)OC)cc1,0.6,10.7,44.5*,30.6,44.8,27.2
c1coc(CNc2ncnc3sc4c(c23)CCCCC4)c1,-0.8,12.7,27.0,32.4,40.8,nt
COc1ccc(NC(=O)c2ccccc2SC)cc1OC,1.9,2.9,5.3,9.8,8.8,nt
Cc1cc(N2CCCCC2)nc(SCC(=O)c2ccccc2)n1,1.7,-51.5,47.4*,14.9,34.6,33.3*
COc1cccc2sc(N3CCN(C(=O)c4ccc([N+](=O)[O-])o4)CC3)nc12,-0.4,21.7,50.6*,24.8,-37.4,27.9
Cc1nc2ccccn2c1-c1nnco1,0.1,-3.7,15.8,-4.2,-2.3,nt
CCOC(=O)c1c(NC(=O)CCN2CCOCC2)sc2c1CC(C)(C)OC2,1.5,-11.8,41.8*,12.5,28.5,24.9
CC(C)Cc1nc2oc3c(=O)[nH]cnc3c2c2c1CCCC2,4.3,20.2,17.7,-15.3,5.4,nt
COc1cccc(/C=C/C(=O)N2CCN(S(=O)(=O)c3ccccc3)CC2)c1,0.0,nt,nt,nt,nt,nt
COc1ccc(C(C(=O)c2ccccc2)c2ccccc2)cc1 (stereo unspecified),-1.2,nt,nt,nt,nt,nt
CC1CCCCN1C(=O)C1CCN(c2nc(-c3ccccc3)nc3c2CCC3)CC1 (stereo unspecified),0.7,36.7,56.4*,15.8,49.2,9.7
CC1(C(=O)N2Cc3ccccc3C2)CCN1C(=O)Cc1ccccc1 (stereo unspecified),-1.5,nt,nt,nt,nt,nt
Cc1cc(NC(=S)N(CCN2CCOCC2)Cc2ccccc2F)ccc1Cl,0.3,11.3,44.2*,32.1,25.3,16.0
SMILES,MPTP block,Mdm2 MdmX PPI,tim10-1 inh,TIM10 inh,tim23-1 inh,tim10-1 conf
S=c1[nH]c2ccc3ccccc3c2[nH]1,-0.3,0.4,19.3,17.0,20.7,nt
C=CCNC(=O)/C(C#N)=C/c1ccc(SC)cc1,0.0,-5.4,-0.2,2.3,2.1,nt
CCCCC(=O)Nc1ccc(C2C(=O)c3ccccc3C2=O)cc1,0.1,4.6,-5.5,-18.4,15.4,nt
COc1ccc(-c2nc3n(c(=O)c2C#N)CCS3)cc1,1.0,15.4,44.9*,2.4,4.9,26.5
CCCCC(=O)Nc1ccc(NC(=S)NC(=O)CCCCl)cc1OC,0.9,17.1,48.0*,35.5,22.2,39.0*
O=[N+]([O-])/C(C(Cl)=C(Cl)Cl)=C(/Sc1ccccc1)N1CCCCC1,2.4,31.6,40.7*,25.9,42.1,45.0*
C#CCOCCOCCOCCNc1nc(N2CCN(C(=O)CCCCCCCCCCNC(=O)[C@@H](CCC(=O)O)n3cc(CCCCCN)nn3)CC2)nc(N2CCN(C(=O)CCCCCCCCCCNC(=O)[C@H](CCCCN)n3cc(C[C@@H](C)CC)nn3)CC2)n1,-15.8,12.0,39.5,17.4,47.0,nt
CCc1nc2ccc(C(=O)NCCc3ccc(OC)cc3)cc2nc1CC,-0.9,-0.2,40.5*,0.8,35.6,10.6
O=C1CN(C(=O)/C=C/c2cccc(Cl)c2)c2ccccc2N1,-1.1,5.6,40.6*,26.9,22.1,33.6*
Cn1cc(C(=O)NCCN2CCN(c3cccc(Cl)c3)CC2)c2c3ccccc3n(C)c2c1=O,0.9,18.2,46.1*,13.0,26.0,13.7
Cc1noc(C)c1CCC(=O)Nc1cc(C(=O)O)ccc1Cl,-2.3,nt,nt,nt,nt,nt
COc1ccc(F)cc1S(=O)(=O)n1nnc2ccccc21,1.4,17.4,50.3*,24.3,47.4,41.0*
Cc1cc(Br)cn2c(CC(C)(C)C)c(C3CCCCC3)nc12,3.6,nt,nt,nt,nt,nt
CC(C)(C)c1ccc(C(=O)N2CCOC23CCCCC3)cc1,0.5,nt,nt,nt,nt,nt
COc1cc2c(C#N)c(N3CCCC3)nc(N)c2c(N)n1,-0.4,23.6,43.4*!,27.0,47.6,21.8
COc1cc(/C=C2\SC(=S)N(NC(=O)c3ccccc3O)C2=O)ccc1O,14.5,-13.1,44.0*,31.0,33.9,32.4*
O=C(COC(=O)c1cccc(OC(F)F)c1)Nc1cc(S(=O)(=O)N2CCCC2)ccc1Cl,-2.0,nt,nt,nt,nt,nt
CCc1nccn1C(=O)c1cnn2c(C(F)F)cc(-c3ccccc3)nc12,nt,3.2,19.5,24.8,-94.5,nt
Cc1ccc(F)c([C@H]2[C@@H]3C=CCC[C@@]3(C)C(=O)N2Cc2ccccc2)c1,0.1,-19.4,45.4*,39.9,47.1,42.2*
O=C(Nc1ccc2c(c1)OCO2)c1nn(-c2ccccc2)c(=O)c2ccccc12,-2.2,36.8,44.0*,17.7,24.8,17.4
Cc1cccc(-c2cnc(C(O)c3ccc(F)c(C)c3)[nH]2)c1 (stereo unspecified),1.0,nt,nt,nt,nt,nt
Clc1nc(Nc2ccc(N3CCOCC3)cc2)c2ccccc2n1,-1.5,18.0,22.5,10.9,27.6,nt
CCn1c2ccccc2nc2cc3c(cc21)c(Cl)c(=O)c1ccccc13,2.1,nt,nt,nt,nt,nt
Cc1ccc(C)c2c(SC(C)C(=O)NCc3ccco3)nc(-c3ccccc3)nc12 (stereo unspecified),-5.6,17.4,-6.8,-1.9,-6.5,nt
COc1cccc(-c2nc3ccccc3c(=O)o2)c1,-1.1,9.6,48.4*,29.1,35.7,42.0*
CCOc1ccc(C(=O)Nc2cnn(Cc3ccc(Cl)c(Cl)c3)c2)cc1,-4.7,0.4,40.6*,30.7,33.3,35.2*
